In assay [1] the test system is Wnt5a (protein binding on small-molecule microarray). Nature of the assay: Wnt5a binders on small-molecule microarray, primary screen, biophysical, 635/667 nm fluorescence (AID 1142).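 Note: fluorescence read at 667 nm with signal to noise per printed feature.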 The note with it: 635 nm fluorescence, higher = more signal.
Assay [2] in a line: cell viability in Huh7 cells, primary screen, cytotoxicity control for HCV replication inhibitor project, CellTiter-Glo luminescence, basal, 48 h (AID 1143).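 Note: Huh7 hepatoma cells carrying a hepatitis C replication reporter with no stimulus; test concentration not given here.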 The note with it: Huh7 HCV replicon, higher = more signal, called active from +8 up or from −8 down.
Assay [3] can be described thus: P. aeruginosa biofilm formation inhibitors, primary screen, PAO1 strain, BacTiter-Glo luminescence, LB-PBS (AID 1144). The note with it: 12 h, higher = more signal.
Assay [4] can be described thus: CREB reporter modulators without forskolin, primary screen, cell-based, PC12, CRE-LacZ reporter, unstimulated (AID 1145). The note with it: no forskolin, luminescence, 4.5 h, higher = more signal, called active from +8 up or from −8 down.
Assay [5] can be described thus: CREB reporter modulators under forskolin, primary screen, cell-based, PC12, CRE-LacZ reporter, forskolin-stimulated (AID 1146).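 Note: PC12 cells with 6xCRE LacZ reporter stimulated by forskolin 10 µM; beta-galactosidase reporter signal reflecting CREB driven transcription.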 The note with it: luminescence, 4.5 h, higher = more signal, called active from +8 up or from −8 down.
In assay [6] the target is Streptavidin (Streptomyces avidinii) (UniProt P22629). Nature of the assay: streptavidin binders on small-molecule microarray, primary screen, artefact control for SMM compound annotation, biophysical, 635/667 nm fluorescence (AID 1147).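 Note: signal reflects streptavidin binding to arrayed compounds as a control protein.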 The note with it: streptavidin binding, higher = more signal.
Streptavidin (Streptomyces avidinii), sequence (P22629 whole entry, looked up): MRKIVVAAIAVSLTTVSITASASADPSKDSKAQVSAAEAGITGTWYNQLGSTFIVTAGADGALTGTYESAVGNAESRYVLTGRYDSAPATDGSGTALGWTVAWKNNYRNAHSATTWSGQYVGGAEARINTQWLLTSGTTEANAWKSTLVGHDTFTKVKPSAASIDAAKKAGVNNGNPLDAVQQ
Assay [7] is described as follows: small-molecule binders of probe aInhba, primary screen, biochemical, small-molecule microarray, 635/667 nm fluorescence (AID 1148).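 Note: score merges 667nm spot fluorescence with signal-to-noise for antibody binding to printed compounds.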 The note with it: higher = more signal.
The target in assay [8] is Torsin-1A (Homo sapiens) (UniProt O14656). Kind of assay: torsin A binders from cell lysate, primary screen, small-molecule microarray, wild-type, 635/667 nm (AID 1149). The note with it: COS7 hTOR1A-WT lysate, 635 nm fluorescence, higher = more signal.
Torsin-1A (Homo sapiens), sequence (O14656 whole entry, looked up): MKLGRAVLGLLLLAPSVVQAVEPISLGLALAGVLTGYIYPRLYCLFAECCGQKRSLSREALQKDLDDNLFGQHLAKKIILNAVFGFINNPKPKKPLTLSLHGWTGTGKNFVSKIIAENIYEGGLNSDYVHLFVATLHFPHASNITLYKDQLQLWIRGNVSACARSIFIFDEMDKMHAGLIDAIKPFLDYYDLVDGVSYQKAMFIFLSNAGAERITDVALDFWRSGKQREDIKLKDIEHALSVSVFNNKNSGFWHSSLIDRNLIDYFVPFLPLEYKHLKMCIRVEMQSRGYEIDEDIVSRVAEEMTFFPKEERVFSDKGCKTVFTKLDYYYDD
Assay [9] has the same target. Nature of the assay: small-molecule binders of mutant TOR1A in lysate, primary screen, cell lysate, small-molecule microarray, COS7 lysate, 635/667 nm fluorescence (AID 1150).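 Note: score pools 667 nm emission and signal to noise measuring lysate protein binding.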 The note with it: COS7 hTOR1A mutant lysate, 635 nm fluorescence, higher = more signal.
The subject of assay [10] is Sonic hedgehog protein (Shh). Nature of the assay: small-molecule binders of Shh protein, primary screen, biochemical, small-molecule microarray, 635/667 nm fluorescence (AID 1151).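 Note: Shh protein binding to compounds spotted on small-molecule microarray slides; score combines spot fluorescence intensity with signal-to-noise across triplicate slides.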 The note with it: small-molecule microarray binding, 635 nm fluorescence; higher = more signal.

The structures appear in SMILES notation. Activity calls are given as the source filed them. Unless noted, the rule behind the calls is not given here.

As to `COCCCNC(=O)[C@@]1(Cc2ccccc2)COC(c2ccc(OCCCO)cc2)=N1`, the composite z-score in [1] is 0.788; in [6] it was -0.207; in [7], 0.263; with Torsin-1A (Homo sapiens) [8], 0.673; in the assay with Torsin-1A (Homo sapiens) [9], 0.878; in assay [10], -0.795. The z-score is -1.02 (inactive) in [2], 0.211 (inactive) in [3], -0.0808 (inactive) in [4] and 0.347 (inactive) in assay [5].
As for `[N-]=[N+]=Nc1ccccc1[C@H]1OC(c2ccc(OCCCO)cc2)=N[C@@]1(Cc1ccccc1)C(=O)NCc1ccccc1`, the composite z-score is 0.821 in assay [1]; 0.501 in assay [6]; 0.0301 in [7]; 0.104 with Torsin-1A (Homo sapiens) [8]; 0.383 in the assay with Torsin-1A (Homo sapiens) [9]; -0.272 in assay [10]. Further, the z-score in [2] is -5.4 (inactive); in [3], -0.638 (inactive); in assay [4], -0.16 (inactive); in assay [5] it was -1.26 (inactive).
With `COc1ccc([Si](C)(C)[C@@H]2[C@@H](CCO)O[C@]3(C(=O)N(Cc4ccccc4)c4ccc(N5CCCCC5=O)cc43)[C@H]2C)cc1`, the composite z-score is 0.271 in assay [1]; 0.583 in assay [6]; 0.0446 in [7]; -0.121 with Torsin-1A (Homo sapiens) [8]; 0.198 in the assay with Torsin-1A (Homo sapiens) [9]; 1.44 in [10]. Moreover, the z-score in assay [2] was -8.08 (active); in [3], -0.119 (inactive); in assay [4], 8.84 (active); in assay [5] it was -0.94 (inactive).
Turning to `COCCCNC(=O)[C@]1(Cc2ccccc2CN=[N+]=[N-])N=C(c2ccc(OCCCO)cc2)O[C@@H]1c1ccccc1CN=[N+]=[N-]`, the composite z-score in assay [1] was 0.471; in [6], 1.23; in [7], 0.648; in the assay with Torsin-1A (Homo sapiens) [8], 0.883; with Torsin-1A (Homo sapiens) [9], 0.721; in [10] it was -0.256. The z-score in [2] is -4.04 (inactive); in [3], 1.06 (inactive); in assay [4], 0.969 (inactive); in assay [5] it was -1.02 (inactive).
Consider `CC(C)N1C(=O)c2ccccc2[C@](C)(C(=O)O)[C@@H]1c1ccc(CO)cc1`, for which the composite z-score was -0.654 in [1]; -0.603 in assay [6]; -0.148 in [7]; -1.03 in the assay with Torsin-1A (Homo sapiens) [8]; -0.792 with Torsin-1A (Homo sapiens) [9]; -1.02 in [10]. The z-score in assay [2] was -0.328 (inactive); in assay [3], 0.00934 (inactive); in [4] it was -0.206 (inactive); in assay [5] it was 0.552 (inactive).
As for `CO[C@H]1O[C@H](CO)[C@@H](OC(=O)Nc2cccc(F)c2)[C@H](OC(=O)Nc2ccc3c(c2)OCO3)[C@H]1OC(=O)Nc1ccc2c(c1)OCO2`, the composite z-score is 0.146 in [1]; -0.0782 in assay [6]; 0.0155 in assay [7]; 0.967 with Torsin-1A (Homo sapiens) [8]; 1.2 with Torsin-1A (Homo sapiens) [9]; 1.52 in [10]. Besides, the z-score in [2] was -2.58 (inactive); in assay [3], -0.905 (inactive); in [4], 0.195 (inactive); in assay [5], -0.724 (inactive).
Take `COC(=O)C(CC#Cc1ccc2c(c1)[C@]1(C(=O)N2)[C@H](c2ccc(O)cc2)N2[C@H](c3ccccc3)[C@H](c3ccccc3)OC(=O)[C@H]2[C@@H]1C(N)=O)C(=O)OC`: the composite z-score in assay [1] is -0.206; in assay [6], -1.42; in assay [7], -0.153; with Torsin-1A (Homo sapiens) [8] it was -1.15; in the assay with Torsin-1A (Homo sapiens) [9], -0.491; in [10], -0.907. Further, the z-score is -1.94 (inactive) in assay [2], -1.56 (inactive) in [3], 0.212 (inactive) in assay [4] and -0.615 (inactive) in assay [5].
In the case of `O=C1N(Cc2ccccc2)c2ccccc2[C@H]2OC(c3ccc(OCCCO)cc3)=N[C@@]12CCS(=O)(=O)c1ccccc1`, the composite z-score in assay [1] is 0.889; in assay [6] it was 0.211; in assay [7], 0.166; in the assay with Torsin-1A (Homo sapiens) [8], 0.795; with Torsin-1A (Homo sapiens) [9], 0.591; in assay [10], 2.09. In addition, the z-score in assay [2] was -4.05 (inactive); in [3], -1.19 (inactive); in assay [4] it was 2.96 (inactive); in assay [5], -1 (inactive).
Take `O=C(C=C(CC(O)c1cccc(Cl)c1)OCCF)OCCF` (stereo not given): the composite z-score was -0.234 in assay [1]; -0.0847 in assay [6]; -0.267 in assay [7]; -0.489 with Torsin-1A (Homo sapiens) [8]; -0.167 with Torsin-1A (Homo sapiens) [9]; -0.335 in [10]. In addition, the z-score was -3.1 (inactive) in [2], 0.117 (inactive) in [3], 0.481 (inactive) in [4] and -0.722 (inactive) in assay [5].
Regarding `O=C1O[C@H](c2ccccc2)[C@H](c2ccccc2)N2[C@H]1[C@@H](C(=O)N1CCN(c3ncccn3)CC1)[C@]1(C(=O)Nc3ccc(C#CCCO)cc31)[C@H]2c1ccccc1OCCO`, the composite z-score in assay [1] is 0.163; in assay [6] it was 0.376; in [7], 0.0714; in the assay with Torsin-1A (Homo sapiens) [8], 0.506; with Torsin-1A (Homo sapiens) [9], 0.686; in [10], 0.371. Further, the z-score in assay [2] is -1.55 (inactive); in assay [3], 0.525 (inactive); in assay [4], 0.765 (inactive); in [5], -0.484 (inactive).
In the case of `CC(C)[Si](C#C[Si](C(C)C)(C(C)C)C(C)C)(O[C@H](C)c1cn(Cc2cccc(Cl)c2)nn1)C(C)C`, the composite z-score is -0.0078 in assay [1]; 0.534 in assay [6]; -0.101 in assay [7]; 0.781 in the assay with Torsin-1A (Homo sapiens) [8]; 0.262 with Torsin-1A (Homo sapiens) [9]; 0.632 in [10]. In addition, the z-score in assay [2] is -0.219 (inactive); in [3], -1.25 (inactive); in [4], -0.71 (inactive); in assay [5] it was -0.399 (inactive).
Consider `CN(C)C(=O)[C@@]1(Cc2ccccc2N=[N+]=[N-])N=C(c2ccc(OCCCO)cc2)O[C@H]1c1ccccc1N=[N+]=[N-]`, for which the composite z-score in assay [1] is 0.451; in assay [6], 0.54; in [7], 0.0028; with Torsin-1A (Homo sapiens) [8], 0.761; with Torsin-1A (Homo sapiens) [9] it was 0.776; in [10] it was -0.536. The z-score was -3.76 (inactive) in assay [2], 1.19 (inactive) in assay [3], 1.19 (inactive) in assay [4] and -1.97 (inactive) in assay [5].
For `C=CCC(OC(C)=O)[C@@H]1[C@@H](N(Cc2ccc(-c3ccccc3)cc2)C(=O)Cc2ccc(OC)cc2)c2cc(OCCCO)ccc2N1C(=O)c1ccc(-c2ccccc2)cc1` (stereo not given in full), the composite z-score was 0.0546 in assay [1]; -0.0206 in assay [6]; -0.0018 in assay [7]; 0.0765 in the assay with Torsin-1A (Homo sapiens) [8]; 0.0644 in the assay with Torsin-1A (Homo sapiens) [9]; 1.16 in [10]. Besides, the z-score in assay [2] is -1.56 (inactive); in assay [3] it was 0.148 (inactive); in [4], 1.34 (inactive); in assay [5], -0.522 (inactive).
For the molecule `NC(=O)NCC#Cc1ccc2c(c1)[C@]1(C(=O)N2)[C@H](c2ccc(O)cc2)N2[C@H](c3ccccc3)[C@H](c3ccccc3)OC(=O)[C@H]2[C@@H]1C(N)=O`, the composite z-score in assay [1] was -0.0353; in assay [6] it was -0.928; in assay [7], -0.105; in the assay with Torsin-1A (Homo sapiens) [8], -1.49; with Torsin-1A (Homo sapiens) [9], -1.74; in [10], 0.0139. The z-score in assay [2] was -0.281 (inactive); in assay [3] it was -0.125 (inactive); in assay [4], -0.0515 (inactive); in [5] it was 0.143 (inactive).

The values above are taken from PubChem BioAssay.
